In PubChem BioAssay (NCI):
About 83,000 compounds went through this panel and 20% of them were active in at least one assay; those are over-represented in the sample as a whole.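 Percent growth is the endpoint: 0 to 100 indicates growth inhibition (40 means 60% inhibition), 0 means no net growth, and negative values indicate cell death.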 A number with no mark means an inactive call. The source made the active and inactive calls. Rule for the calls: active = growth percent below 10; inactive = the rest.

Experiments:
Experiment in all cases: NCI-60 one-dose screen, 48 h (100 = growth as untreated, 0 = no growth, -100 = all killed)
Details in all cases: 10 µM unless noted
[1] = test system: DU-145 prostate
[2] = test system: K-562 leukemia
[3] = test system: MALME-3M melanoma
[4] = test system: MDA-MB-231 breast
[5] = test system: RXF 393 renal
[6] = test system: SF-268 CNS
[7] = test system: SF-295 CNS
[8] = test system: SF-539 CNS
[9] = test system: UACC-257 melanoma
[10] = test system: M14 melanoma
[11] = test system: HCT-15 colon
[12] = test system: HT29 colon
[13] = test system: SNB-75 CNS
[14] = test system: SNB-19 CNS
[15] = test system: U251 CNS
[16] = test system: PC-3 prostate
[17] = test system: SK-MEL-5 melanoma
[18] = test system: UACC-62 melanoma
[19] = test system: LOX IMVI melanoma
[20] = test system: SK-MEL-28 melanoma

Row | SMILES | growth [1] | growth [2] | growth [3] | growth [4] | growth [5] [%] | growth [6] [%] | growth [7] | growth [8] | growth [9] | growth [10] | growth [11] [%] | growth [12] | growth [13] | growth [14] [%] | growth [15] [%] | growth [16] [%] | growth [17] | growth [18] | growth [19] [%] | growth [20]
1 | C/C(=C\c1cnc(C)s1)[C@@H]1C[C@@H]2O[C@@H]2CCC[C@H](C)[C@H](O)[C@@H](C)C(=O)C(C)(C)[C@@H](O)CC(=O)O1 | 2.1% (active) | 11.8% | 54.6% | 41.3% | 18.1 | 51.7 | 7.05% (active) | 7.63% (active) | 76.1% | 22.1% | 23 | 8.92% (active) | -1.96% (active) | 44 | 24.5 | 34.2 | 34.3% | 51% | 46.4 | 75.1%
2 | Cc1nc2sc(C(=O)Nc3cccc4ccccc34)c(N)c2cc1C(C)O (stereo not given) | 13.6% | 8.19% (active) | 85.1% | 33.1% | 21.7 | 51.4 | 10.8% | 0.0649% (active) | 64% | 15.4% | 14.4 | 4.82% (active) | 29% | 34 | 25.4 | 30.7 | 8.93% (active) | 36% | 26.9 | 66.9%
3 | C#C[C@@]1(O)[C@@H](CO)O[C@@H](n2cnc3c(-c4ccccc4)ncnc32)[C@@H]1O | 109% | 105% | 103% | 126% | 122 | 99 | 97.7% | 108% | 117% | 97.8% | 98 | 101% | 85.7% | 112 | 104 | 95.5 | 104% | 108% | 94.6 | 111%
4 | Cc1ccc(SC2c3ccc(C)cc3Oc3nc(N)c(C#N)c(N)c32)cc1 (stereo not given) | 92.6% | 4.29% (active) | 31.9% | 69.9% | 53.9 | 82.8 | 103% | 90.5% | 94.6% | 94.9% | 30.7 | 103% | 73.2% | 109 | 85.1 | 80.6 | 63.8% | 103% | 37.7 | 87.7%
5 | COCCOCCOCc1n(Cc2ccc3ccccc3n2)c2ccccc2[n+]1Cc1ccc2ccccc2n1 | 35.4% | 19.1% | 5.23% (active) | 17.9% | 66.9 | 22.7 | 52.3% | 26.7% | -5.39% (active) | 26% | 109 | 15.3% | 4.56% (active) | 22.4 | 10.8 | 13.7 | -14.6% (active) | 14.5% | 28.6 | 41.8%
6 | COc1cc2nc3c(=O)n(CCN(C)C)cnn3c(=O)c2cc1OC | 108% | 125% | 99.4% | 116% | 108 | 101 | 99.5% | 97.7% | 107% | 95.5% | 103 | 101% | 76.4% | 105 | 107 | 102 | 98.7% | 101% | 97.9 | 102%
7 | Cc1ccccc1NC(=O)c1sc2nc(C)c(C(C)O)cc2c1N (stereo not given) | 81.8% | 14.4% | 60.2% | 59.4% | 44.9 | 67.5 | 39.5% | 31.7% | 52.5% | 24.7% | 35.3 | 3.12% (active) | 53.9% | 32.5 | 28.8 | 60.9 | 31.4% | 25.5% | 44.2 | 67.2%
8 | C=C(C)[C@@H]1CC[C@]2(C(=O)O)CC[C@]3(C)[C@H](CC[C@@H]4[C@@]5(C)C[C@@H](CC#Cc6ccc(Cl)cc6)C(=O)C(C)(C)[C@@H]5CC[C@]43C)[C@@H]12 | 39.4% | 28.8% | 21.2% | 6.05% (active) | 62.4 | 74.1 | 41.3% | 57% | 75.6% | 1.24% (active) | 45.5 | 30.1% | 70% | 54 | 28.1 | 25.9 | 51.8% | -20.2% (active) | 59.6 | -23.1% (active)
